S2 tox – Viability Counterscreen for Primary qHTS for Inhibitors of ATXN expression; S2 cells (HEK-293 line with an ATXN2-luciferase reporter) viability, CellTiter-Fluor protease fluorescence, 24 h; Potency, µM (highest dose often 56.7 µM), hits mostly cytotoxic; actives 0.49% (n = 400,000); further: nearly all actives have a fitted effect of over 40% in size
PINK1 modulator – A Quantitative High throughput Screen to Identify Chemical Modulators of PINK1 Expression. PINK1 immunofluorescence, high-content cytometry, 24 h. Potency, µM (top dose mostly 76.6 µM), usual class: activators. actives 0.2% (n = 410,000). AID 624263, 2012; active means well fitted activation curve with a large enough effect; inconclusive means small, poorly fitted or top-dose-only effect; cell line not stated here; further: nearly all actives have a fitted effect of over 65% in size
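Stable cell line, 250 cells/well, 12 h attachment; compounds pinned at 5 concentrations, 24 h; CCCP control. Fixed with nuclear dye, primary antibodies 12 h at 10 degrees C, secondary plus cell stain; laser-scanning cytometer read.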
IL-1B inflam inh – qHTS for Inhibitors of Inflammasome Signaling: IL-1-beta AlphaLISA Primary Screen. THP-1 LPS/ATP IL-1B secretion, AlphaLISA, 16 h; stronger effect = lower value. activity change, % at 57.5 µM. actives 4.7% (n = 360,000); in the data active means activity change below about -50%; inconclusive means mostly about -30% to -49%
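Secreted IL-1B measured by AlphaLISA bead assay after 16 h compound exposure of THP-1 cells; compounds (final up to 57.5 uM) added 1 h before LPS (250 ng/mL) and ATP (1.25 mM) stimulation; lower signal means less secretion.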
SW480 rerep – A quantitative high throughput screen for small molecules that induce DNA re-replication in SW480 colon adenocarcinoma cells; actives 1.8% (n = 340,000); Potency, µM (titrated, usually from 46.1 µM), usual class: activators; SW480 DNA re-replication, Hoechst DNA content imaging, 48 h; further: nearly all actives have a fitted effect of over 55% in size
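Readout is total intensity of Hoechst-stained nuclei, excited at 405 nm and collected at 500-530 nm. Compound treatment lasted 48 hr at 37 C in 5% CO2 before staining.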
ATXN2 expr inh – Primary qHTS for Inhibitors of ATXN expression. HEK-293 ATXN2-luciferase reporter, luminescence, 24 h. Potency, µM (titrated, usually from 57 µM), usual class: inhibitors. actives 0.72% (n = 360,000). AID 1745845, 2022; further: nearly all actives have a fitted effect of over 55% in size
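qHTS (up to 57 uM final) was run with 24 h compound exposure of reporter cells at 37 °C. Each well was multiplexed: SteadyGlo luminescence measured ATXN2-luciferase expression after a fluorogenic Gly-Phe-AFC viability readout (25 uM final).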
MCF10A rereplic – A quantitative high throughput screen for small molecules that induce DNA re-replication in MCF 10a normal breast cells; MCF 10A DNA re-replication, Hoechst nuclear intensity, 48 h; Potency, µM (doses to about 46.1 µM), hits mostly activators; actives 2.9% (n = 350,000); further: nearly all actives have a fitted effect of over 50% in size
Hits are given with their value; . = inactive; ? = inconclusive; / = no result given; [ ] = dose if it differs, or a comment. This is a sample that favours compounds with a hit; in the whole collection about 7.1% have one here. Unless noted, the call rests on the fitted dose curve; in most records, active means well fitted curve in the direction sought with a large enough effect; inconclusive means small, poorly fitted or top-dose-only effect, or another doubt; inactive means no such curve, though single readings can be large; an effect the other way counts as inactive or inconclusive.

SMILES	S2 tox	PINK1 modulator	IL-1B inflam inh	SW480 rerep	ATXN2 expr inh	MCF10A rereplic
CNC(=O)c1cc2cc(Br)ccc2s1	.	.	.	.	.	.
CCCCC[C@H](C)N1C[C@H](COCc2ccccc2)Oc2cc(N3CC[C@@H](N(C)C)C3)ccc2S1(=O)=O	28µM	.	-64	/	?	/
O=C(NCc1ccco1)C1CC(c2ccc(C(F)(F)F)cc2)=NO1 (stereo unspecified)	.	.	.	?	.	?
COc1cccc(CC(=O)Nc2ccc3nc(C)sc3c2)c1	.	.	.	9.2µM	.	.
CCCCSCCCNC(=O)Nc1ccc(CC)cc1	.	.	-75	.	.	.
Nc1nc(N)c(-c2cccc(C(F)(F)F)c2)c(Cc2cccc(C(F)(F)F)c2)n1	.	.	-81	?	?	?
CCOc1cc(C(=O)N2CC(=O)Nc3ccc(F)cc3C2c2ccccc2)cc(OCC)c1OCC (stereo unspecified)	.	.	/	/	.	/
O=C(CCCN1C(=O)/C(=C/c2ccccc2Cl)SC1=S)Nc1cccnc1	14.1µM	.	?	?	?	?
CC(=O)c1cc2c(cc1NS(=O)(=O)c1ccc(C)cc1)OCCO2	.	.	.	?	.	15µM
CCN(CC)S(=O)(=O)c1cc(C(=O)Nc2cc(C)on2)c(Cl)cc1Cl	.	.	-94.3	?	.	?
COc1c(CC=C(C)C)cc(C2CC(=O)c3c(O)cc(O)cc3O2)cc1CC=C(C)C (stereo unspecified)	/	.	?	.	?	?
COc1ccccc1C(CNC(=O)c1ccc(-c2ccccc2Cl)o1)N1CCCC1 (stereo unspecified)	.	.	-57	.	?	?
O=C(NCc1ccc(Cl)cc1)C(=O)NCC(c1ccc2c(c1)OCO2)N1CCOCC1 (stereo unspecified)	/	.	/	/	/	/
CCCCN1C(=O)NC2NC(=O)NC21 (stereo unspecified)	.	.	-92	.	.	.
COc1ccc(C)cc1NS(=O)(=O)c1ccc2c3c(cccc13)C(=O)N2	?	.	/	/	28µM	/
CCN(c1ccc(NS(=O)(=O)c2cc(Cl)ccc2Cl)cc1)C(C)C	.	?	-92	?	.	23µM
Clc1ccc2c(c1)-c1ccccc1C1=NCCN12	?	.	-103.5	/	/	/
CCCCSCCCNC(=O)c1c[nH]c2ccc(S(=O)(=O)Nc3cccc(OC)c3)cc2c1=O	/	.	/	/	/	/
Cc1ccc2ccccc2c1NC(=O)CNCc1ccccc1	.	.	.	/	/	/
CCC(C)NC(=O)CSc1nc2cc3c(cc2c(=O)n1CCCCCC(=O)NCc1ccc(OC)cc1)OCO3 (stereo unspecified)	/	.	/	/	/	/
CC(C)CC(=O)C1CCCN(C(=O)c2ccc3oc(Cc4ccccc4)nc3c2)C1 (stereo unspecified)	.	.	-52.0	.	.	.
Cc1ccn2c(NC3CCCC3)c(-c3cccs3)nc2c1	.	.	.	?	.	?
COc1ccc(-c2nc3nc(C)cc(N4CCN(c5cccc(C(F)(F)F)c5)CC4)n3n2)cc1	.	.	/	/	.	/
COc1cccc(-c2nc3c(C#N)c[nH]n3c2NC2CCCC2)c1OC	?	.	/	/	.	/
CN1/C(=C\C(=O)COc2ccc3c(c2)OCO3)C(C)(C)c2ccccc21	.	.	-78	?	.	13µM
SMILES	S2 tox	PINK1 modulator	IL-1B inflam inh	SW480 rerep	ATXN2 expr inh	MCF10A rereplic
Oc1ccc(NCc2ccccc2OCc2ccc(Cl)cc2)cc1	/	.	/	/	/	/
Cc1nc2[nH]c(=S)n(C)c(=O)c2nc1C	.	.	.	26µM	.	.
CCC(=O)Oc1ccc2c(c1)CC[C@@H]1[C@@H]2CC[C@@]2(C)[C@H]1C[C@@H](OC(=O)CC)[C@@H]2OC(=O)CC	.	/	/	/	.	/
CC1(C)COC(c2ccc(F)c([N+](=O)[O-])c2)=N1	?	.	-102	?	.	23µM
COc1cc(/C=C2\COC/C(=C\c3ccc(O)c(OC)c3)C2=O)ccc1O	/	.	-100	7.3µM	?	5.8µM
CCCN1CNc2c(c(=O)[nH]c(=S)n2CCc2cc(OC)ccc2OC)C1	/	.	/	/	/	/
CCn1cc(CN2CCC(C(=O)Nc3ccc(Oc4ccccc4F)cc3)CC2)c(C)n1	.	.	.	?	.	21µM
CCC(=O)Nc1ccc2ccccc2c1	.	.	.	.	.	.
Oc1ccc(-c2csc(Nc3ccccn3)n2)c(O)c1	.	.	.	.	/	?
COc1ccc(NC(=O)c2cc(-c3ccccc3)nc3c2cnn3C(C)C)cc1	.	.	-70.0	?	.	?
O=C(CSc1ccccn1)Nc1ccc(NC(=O)CSc2ccccn2)cc1	.	.	.	.	.	.
COc1ccc(CN2C(=O)COc3ccccc32)cc1	.	.	.	.	.	.
CCN(CC)c1ccc2c(C)c(CO)c(=O)oc2c1	/	.	.	13µM	.	?
Cc1ccc(-n2nnnc2-c2cccc(C)c2)cc1	.	.	.	.	.	.
O=S(=O)(NCCN1CCOCC1)c1ccc(-c2ccc(S(=O)(=O)NCCN3CCOCC3)cc2)cc1	.	.	.	.	.	.
CCOc1ccc(CNC(=O)c2c(C)nn(-c3ccc(F)cc3)c2-n2cccc2)cc1	?	.	/	/	?	/
CCCNC(=O)c1cn(CC)c2cc(N3CCN(C(=O)c4ccco4)CC3)c(F)cc2c1=O	.	.	.	.	/	.
COC(=O)Cc1c(C)[nH]n(-c2cc(Cl)cc(Cl)c2)c1=O	.	.	-65	.	?	?
Cc1ccc(Nc2nnc(SC/C(O)=C(\C#N)c3nc4ccccc4[nH]3)s2)c(C)c1	?	.	.	.	.	?
CSc1nc(C)c(CCO)c(=O)[nH]1	.	.	.	.	.	?
COCCn1c(N)c(C#N)c2nc3ccccc3nc21	/	.	.	?	.	?
CCc1nnc(NC(=O)c2ccc(S(=O)(=O)N(C)Cc3ccccc3)cc2)o1	.	.	.	2.6µM	?	.
O=C(N/N=C(\c1ccccc1)c1ccccn1)c1ccccc1Cl	?	.	-104	?	22µM	?
Cn1cc(C(=O)NCCc2ccc(Cl)cc2)c(=O)c2cc(S(=O)(=O)N3CCOCC3)ccc21	.	.	/	/	.	/

Bioassay records: PubChem BioAssay, National Center for Advancing Translational Sciences (NCATS)
